Source: PubChem BioAssay
Hits are enriched below; roughly 5.9% of the tested compounds scored in any of these assays.
GALK inhibitor = qHTS Assay for Inhibitors of Human Galactokinase (GALK) | P51570 | Purified GALK, Kinase-Glo residual ATP luminescence | Potency, µM (series often up to 57.5 µM), hits mostly inhibitors | 0.007% of 270,000 active | AID 1868, 2009
Target sequence (P51570 whole entry, looked up): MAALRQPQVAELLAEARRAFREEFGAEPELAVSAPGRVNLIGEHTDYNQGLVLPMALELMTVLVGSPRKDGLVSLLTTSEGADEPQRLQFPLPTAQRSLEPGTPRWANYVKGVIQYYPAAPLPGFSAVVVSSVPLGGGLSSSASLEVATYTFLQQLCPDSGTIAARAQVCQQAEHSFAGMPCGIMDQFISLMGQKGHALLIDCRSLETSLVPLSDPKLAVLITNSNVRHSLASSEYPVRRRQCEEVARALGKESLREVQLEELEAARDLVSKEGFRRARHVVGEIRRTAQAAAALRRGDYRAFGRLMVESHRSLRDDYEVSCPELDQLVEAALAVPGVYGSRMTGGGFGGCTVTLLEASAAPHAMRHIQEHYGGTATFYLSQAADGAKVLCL
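The enzyme phosphorylates galactose (100 uM) using ATP (35 uM); inhibition is detected as higher residual ATP, quantified by bioluminescence after 1 h reaction at room temperature, pH 8.0.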
RORgamma inh = qHTS for inhibitors of ROR gamma transcriptional activity; 5.4% of 310,000 active; Potency, µM (top dose mostly 53.6 µM), hits mostly inhibitors; Drosophila S2 Gal4-RORgamma UAS-luciferase reporter, 20 h; Nuclear receptor ROR-gamma (Mus musculus), P51450; AID 2551, 2010; note: nearly all actives have a fitted effect of over 60% in size
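Stable Schneider cell line, Gal4 DNA-binding domain fused to ROR gamma, UAS-luciferase. Cmpd 1 hr RT → CuSO4 700 uM final → 20 hr RT → luciferase reagent 10 min → luminescence.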
Coupling enz = qHTS Assay for Inhibitors of Fructose-1,6-bisphosphate Aldolase from Giardia Lamblia: Coupling assay counterscreen; 0.67% of 290,000 active; activity change, negative = inhibition, % at 58.2 µM, hits read low; coupling enzyme system counterscreen, AmpLite Red fluorescence; in the data active = activity change below about -30%
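Activity here indicates interference with the coupling reaction, not aldolase inhibition. Compounds at 57.5 uM final met coupling enzymes for 10 min at RT; substrate and AmpLite Red detection followed, with a 525/598 nm fluorescence read after 20 min.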
rTrxR1 inhibitor = qHTS Assay for Inhibitors of Mammalian Selenoprotein Thioredoxin Reductase 1 (TrxR1): qHTS; recombinant rTrxR1, NADPH fluorescence consumption, selenite substrate; AID 588453, 2011; 1% of 390,000 active; Potency, µM (top dose mostly 114 µM), usual class: inhibitors; Thioredoxin reductase 1, cytoplasmic (Rattus norvegicus), O89049; note: nearly all actives have a fitted effect of over 65% in size
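Rat TrxR1 (90 nM in the dispensed reagent) was pre-reduced with 400 uM NADPH for 5 min at room temperature, then incubated with compound for 15 min. After 400 uM selenite was added, NADPH fluorescence (Ex 340/Em 450 nm) was followed for 8 min.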
VP16 counter = VP16 counterscreen qHTS for inhibitors of ROR gamma transcriptional activity; 3.5% of 310,000 active; Drosophila S2 Gal4-VP16 UAS-luciferase, luminescence, 20 h; Potency, µM (highest dose often 53.6 µM), actives largely listed as inhibitors;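 note: Gal4-VP16 expression switched on by copper sulfate through the metallothionein promoter; nearly all actives have a fitted effect of over 50% in size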
TrxR1 substrate = qHTS Assay for Substrates of Mammalian Selenoprotein Thioredoxin Reductase 1 (TrxR1): qHTS; Thioredoxin reductase 1, cytoplasmic (Rattus norvegicus), O89049; purified TrxR1 substrate turnover, NADPH consumption readout; Potency, µM (titrated, usually from 114 µM); 0.01% of 390,000 active; note: nearly all actives have a fitted effect of over 50% in size
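Rat TrxR1, dispensed at 90 nM, was prereduced with 400 uM NADPH (final) for 5 min at ~22 deg C, then incubated with compound 15 min before 400 uM selenite. A first-read NADPH fluorescence drop versus no-compound background flagged substrates.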
Each line names hits and unclear results; the compound was inactive in the other large screens; ! = not active in a repeat. Unless noted, calls come from the whole dose curve; as a rule, active = well fitted curve in the direction sought with a large enough effect; inconclusive = small, poorly fitted or top-dose-only effect, or another doubt; inactive = no such curve, though single readings can be large; an effect the other way counts as inactive or inconclusive.

O=C(Nc1ccccc1N1CCCC1)c1cccc(F)c1	none (no result: RORgamma inh, VP16 counter)
CCC(CC)c1nnc(NC(=O)c2ccc3ccccc3n2)s1	RORgamma inh 3.5µM, VP16 counter 10µM
O=C(Nc1ccccn1)C(=O)Nc1ccccn1	RORgamma inh 10µM, VP16 counter 13µM
CSc1cccc(NC(=S)N(Cc2ccc(C)cc2)Cc2ccccn2)c1	RORgamma inh 13µM
C/C(=N\NC(=O)C1CC1(c1ccccc1)c1ccccc1)c1cccc([N+](=O)[O-])c1 (configuration not stated)	none
CCN(CC)c1ccc(/C=N/NC(=O)CCC(=O)NCc2ccccc2)c(O)c1	RORgamma inh 3.2µM, VP16 counter inconclusive
COc1ccccc1NC(=O)CN(Cc1ccco1)C(=O)c1cncc(Br)c1	Coupling enz -31
COc1cc(/C=N/NC(=Nc2ccc(C)cc2)c2nc3ccccc3s2)ccc1O	RORgamma inh 7.1µM, VP16 counter inconclusive
COc1ccc(C(=O)NCCS(=O)(=O)NCC2CCCO2)cc1 (configuration not stated)	none (no result: GALK inhibitor, RORgamma inh, Coupling enz, VP16 counter)
COc1ccc(/C=C/c2nc3ccccc3n2C)cc1	RORgamma inh 2µM, VP16 counter inconclusive
O=C(Nc1ccccc1)c1ccccc1CSc1ccccc1	none (no result: GALK inhibitor, RORgamma inh, Coupling enz, VP16 counter)
COc1ccc(C(=O)NC(=S)Nc2ccc(S(=O)(=O)Nc3cc(OC)nc(OC)n3)cc2)cc1	RORgamma inh inconclusive, rTrxR1 inhibitor 56.2µM
Cc1ccc(S(=O)(=O)N/N=C2/CC(=O)CC(C)(C)C2)cc1[N+](=O)[O-]	rTrxR1 inhibitor 40µM
C=C(C)CNC(=S)N/N=C\c1ccc2c(c1)OCO2	none
c1ccc2c(c1)CCN(c1nc3cc4c(cc3s1)OCO4)C2	none
O=C(NC1CCCC1)c1ccc(CS(=O)Cc2ccccc2Cl)o1 (configuration not stated)	rTrxR1 inhibitor 50µM (no result: Coupling enz)
Cn1c(-c2ccccc2)c(O)c(=O)c2ccccc21	none (no result: GALK inhibitor, rTrxR1 inhibitor, TrxR1 substrate)
CSc1ccccc1OCc1cc(C(=O)N2CCc3sccc3C2)no1	none
CC(C)n1c2ccccc2c2cc([N+](=O)[O-])ccc21	none
CCCN(Cc1ccccc1)C(=S)Nc1cccc(C)c1C	RORgamma inh inconclusive
O=C1C=C(C2OC(CO)C(O)C2O)C(=O)N1 (configuration not stated)	rTrxR1 inhibitor 7.08µM (no result: GALK inhibitor, RORgamma inh, Coupling enz, VP16 counter)
CN(Cc1ccco1)S(=O)(=O)c1nnc(NC(=O)c2cccc(Cl)c2)s1	rTrxR1 inhibitor 25µM! (no result: Coupling enz)
COc1ccc(C2NC(=S)NC3=C2CCc2cc(OC)ccc23)cc1 (configuration not stated)	RORgamma inh 0.562µM, VP16 counter inconclusive (no result: GALK inhibitor)
O=C(NCCc1ccc(Cl)cc1)C1(c2ccccc2)CC1	none (no result: Coupling enz)
COc1cccc(N2CCN(C(=O)CCn3c(=S)[nH]c4cc5c(cc4c3=O)OCO5)CC2)c1	none (no result: rTrxR1 inhibitor, TrxR1 substrate)
CCC(=O)NC1=C(Cl)C(=O)C(NC(=O)CC)=C(Cl)C1=O	RORgamma inh 2.8µM, Coupling enz -90, rTrxR1 inhibitor inconclusive, VP16 counter 7.1µM (no result: GALK inhibitor)
N/C(=N\OC(=O)c1ccc(Cl)cc1)c1ccc(Cl)cc1	none
O=C(Nc1cccc2nsnc12)c1ccc(-c2cccc(Cl)c2)o1	RORgamma inh inconclusive, Coupling enz -40, rTrxR1 inhibitor 35µM, VP16 counter inconclusive (no result: GALK inhibitor)
Cc1ccc(S(=O)(=O)CCC(=O)Nc2nnc(-c3ccccc3S(C)(=O)=O)o2)cc1	none (no result: GALK inhibitor, RORgamma inh, Coupling enz, VP16 counter)
Cc1ccc(CNC(=O)C2CCCN(S(=O)(=O)c3cnc[nH]3)C2)cc1 (configuration not stated)	none
CN1CCN(C(=S)Nc2ccc(S(N)(=O)=O)cc2)CC1	none
S=c1nccc(-c2ccc(Cl)cc2)[nH]1	RORgamma inh 2.8µM, rTrxR1 inhibitor inconclusive, VP16 counter 5µM (no result: GALK inhibitor)
COc1ccc(C(=O)CCc2ccccc2)c(O)c1	none (no result: GALK inhibitor, RORgamma inh, Coupling enz, VP16 counter)
Cc1cccc(NC(=O)NNC(=O)CCc2ccccc2)c1	RORgamma inh inconclusive
CCOc1cc(/C=N/Nc2nc(Nc3ccccc3)nc(N3CCCCC3)n2)ccc1OCC(=O)O	RORgamma inh 4.5µM, VP16 counter inconclusive
Cc1ccc(-c2cc(C(=O)N3CCc4ccccc4C3)[nH]n2)cc1C	RORgamma inh 1µM
O=C(NCc1ccccn1)C(=O)C1C(=O)Nc2ccccc21 (configuration not stated)	none
COc1cc(C=NOC(=O)Nc2ccccc2)cc(OC)c1OC	none (no result: GALK inhibitor, RORgamma inh, Coupling enz, VP16 counter)
Cc1ccc(O)c(N=Nc2ccccc2)n1	RORgamma inh 1µM, rTrxR1 inhibitor inconclusive, VP16 counter 2.8µM (no result: GALK inhibitor)
O=C(Cc1ccc(Cl)cc1)Nc1nc2ccccc2[nH]1	RORgamma inh 0.28µM, VP16 counter 7.1µM
CCOC(=O)c1sc(NNC(=O)c2ccc(F)cc2)nc1C	RORgamma inh 0.708µM, VP16 counter 7.08µM
NC(=S)NN=C1c2ccccc2-c2ccccc21	RORgamma inh 1.3µM, VP16 counter 4µM (no result: GALK inhibitor)
O=C(CSC(=S)N1CCCC1)c1ccccc1	RORgamma inh 10µM, VP16 counter inconclusive
c1ccc2sc(Sc3ncnc4sccc34)nc2c1	RORgamma inh 10µM, rTrxR1 inhibitor inconclusive, VP16 counter inconclusive
CCCc1ccc(Oc2coc3cc(OCC(=O)Nc4ccccc4C)ccc3c2=O)cc1	RORgamma inh inconclusive, VP16 counter inconclusive
COc1ccc(N(CC(=O)NCCC2=CCCCC2)S(=O)(=O)c2ccccc2F)cc1	none
O=C1C[C@H]2C=CCc3cccc(c32)CN1Cc1ccc(F)cc1	none (no result: GALK inhibitor, RORgamma inh, Coupling enz, VP16 counter)
CCC(=O)N1CCN(c2nc3ccccc3s2)CC1	RORgamma inh inconclusive
CC(NC(=O)c1ccco1)c1nc(-c2ccc(C(C)(C)C)cc2)no1 (configuration not stated)	RORgamma inh inconclusive, VP16 counter inconclusive
CCc1sc(C(=O)Nc2nccs2)cc1C	RORgamma inh 7.94µM, VP16 counter inconclusive
CCN(c1ccccc1)S(=O)(=O)c1ccc(C(=O)Nc2ncccc2C)cc1	none (no result: GALK inhibitor, RORgamma inh, Coupling enz, VP16 counter)
CCOc1nc(NC2CCCCC2)nc(NC(C)(C)C)n1	RORgamma inh inconclusive, VP16 counter 15.8µM
CCOC(=O)NC(=S)c1ccc[nH]1	RORgamma inh 12.6µM, VP16 counter inconclusive
COc1cc2c(NC3CCN(C)CC3)nc(N3CCCN(C)CC3)nc2cc1OCCN(C)C	none (no result: GALK inhibitor, RORgamma inh, Coupling enz, VP16 counter)
